Of roughly 7,900 targets only a part is listed; those with a hit were picked by preference. About 0.6% of all pairs of compound and target were hits.
What was measured:
Test in all cases: log2 fold change, soluble protein after heating vs DMSO (PISA); higher = thermal stabilisation; K562 cells, 10 uM, 30 min; active = over 0.2 and 3.5 SD of the protein, either way, in both replicates (recomputed)
[1] = compound: CC[C@@H]1C(=O)N(C)c2cnc(Nc3ccc(C(=O)NC4CCN(C)CC4)cc3OC)nc2N1C1CCCC1
Method in brief: (§1)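 K562 cells at 2×10^6 cells/mL were exposed to 10 μM compound for 30 min, then aliquots were heated for 3 min across 48°C-58°C, pooled, and extracted in PBS containing 0.5% NP-40 at 4°C. The supernatant after 21,000xg for 90 min was taken as soluble protein and measured by TMTpro 16plex LC-MS/MS with channel sums equalised. Thermal stability is reported relative to control samples, with values from duplicates. Fold changes are given on a log2 scale.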

volasertib = compound: CC[C@@H]1C(=O)N(C)c2cnc(Nc3ccc(C(=O)N[C@H]4CC[C@H](N5CCN(CC6CC6)CC5)CC4)cc3OC)nc2N1C(C)C [volasertib]
Method in brief: as §1

[2] = compound: CC[C@H](C)N1C=C(C2=C(C=C(C=C21)C3=CN=C(C=C3)N4CCNCC4)C(=O)NCC5=C(C=C(NC5=O)C)C)C
Method in brief: as §1

epoxomicin = compound: CC[C@H](C)[C@@H](C(=O)N[C@@H]([C@@H](C)O)C(=O)N[C@@H](CC(C)C)C(=O)[C@]1(CO1)C)NC(=O)[C@H]([C@@H](C)CC)N(C)C(=O)C [epoxomicin]
Method in brief: as §1

[3] = compound: CCn1c(C(=O)N(C2CC2)C2CC2)cc2c3c(ncn3C)c(Nc3cc(C)n(C)n3)nc21
Method in brief: as §1

[4] = compound: CCn1cc(-c2ccnc3[nH]c(-c4cccc(CN(C)C)c4)cc23)c(-c2ccc(NC(=O)N(C)C)cc2)n1
Method in brief: as §1

[5] = compound: CN(C)CC(=O)Nc1ccc2[nH]c(=O)c3ccccc3c2c1
Method in brief: as §1

rosiglitazone = compound: CN(CCOC1=CC=C(C=C1)C[C@H]2C(=O)NC(=O)S2)C3=CC=CC=N3 (racemic) [rosiglitazone]
Method in brief: as §1

[6] = compound: CN1C2=C(C3=C1C(=O)N(N=C3)CC4=CC(=CC=C4)N)SC(=C2)S(=O)C
Method in brief: as §1

[7] = compound: CN1CCC(CNc2ccc3ncc(-c4cccc(OC(F)(F)F)c4)n3n2)CC1
Method in brief: as §1

Measured: log2 fold change

APOB (UniProt P04114)
Chain of UniProt P04114 (P04114 whole entry, looked up): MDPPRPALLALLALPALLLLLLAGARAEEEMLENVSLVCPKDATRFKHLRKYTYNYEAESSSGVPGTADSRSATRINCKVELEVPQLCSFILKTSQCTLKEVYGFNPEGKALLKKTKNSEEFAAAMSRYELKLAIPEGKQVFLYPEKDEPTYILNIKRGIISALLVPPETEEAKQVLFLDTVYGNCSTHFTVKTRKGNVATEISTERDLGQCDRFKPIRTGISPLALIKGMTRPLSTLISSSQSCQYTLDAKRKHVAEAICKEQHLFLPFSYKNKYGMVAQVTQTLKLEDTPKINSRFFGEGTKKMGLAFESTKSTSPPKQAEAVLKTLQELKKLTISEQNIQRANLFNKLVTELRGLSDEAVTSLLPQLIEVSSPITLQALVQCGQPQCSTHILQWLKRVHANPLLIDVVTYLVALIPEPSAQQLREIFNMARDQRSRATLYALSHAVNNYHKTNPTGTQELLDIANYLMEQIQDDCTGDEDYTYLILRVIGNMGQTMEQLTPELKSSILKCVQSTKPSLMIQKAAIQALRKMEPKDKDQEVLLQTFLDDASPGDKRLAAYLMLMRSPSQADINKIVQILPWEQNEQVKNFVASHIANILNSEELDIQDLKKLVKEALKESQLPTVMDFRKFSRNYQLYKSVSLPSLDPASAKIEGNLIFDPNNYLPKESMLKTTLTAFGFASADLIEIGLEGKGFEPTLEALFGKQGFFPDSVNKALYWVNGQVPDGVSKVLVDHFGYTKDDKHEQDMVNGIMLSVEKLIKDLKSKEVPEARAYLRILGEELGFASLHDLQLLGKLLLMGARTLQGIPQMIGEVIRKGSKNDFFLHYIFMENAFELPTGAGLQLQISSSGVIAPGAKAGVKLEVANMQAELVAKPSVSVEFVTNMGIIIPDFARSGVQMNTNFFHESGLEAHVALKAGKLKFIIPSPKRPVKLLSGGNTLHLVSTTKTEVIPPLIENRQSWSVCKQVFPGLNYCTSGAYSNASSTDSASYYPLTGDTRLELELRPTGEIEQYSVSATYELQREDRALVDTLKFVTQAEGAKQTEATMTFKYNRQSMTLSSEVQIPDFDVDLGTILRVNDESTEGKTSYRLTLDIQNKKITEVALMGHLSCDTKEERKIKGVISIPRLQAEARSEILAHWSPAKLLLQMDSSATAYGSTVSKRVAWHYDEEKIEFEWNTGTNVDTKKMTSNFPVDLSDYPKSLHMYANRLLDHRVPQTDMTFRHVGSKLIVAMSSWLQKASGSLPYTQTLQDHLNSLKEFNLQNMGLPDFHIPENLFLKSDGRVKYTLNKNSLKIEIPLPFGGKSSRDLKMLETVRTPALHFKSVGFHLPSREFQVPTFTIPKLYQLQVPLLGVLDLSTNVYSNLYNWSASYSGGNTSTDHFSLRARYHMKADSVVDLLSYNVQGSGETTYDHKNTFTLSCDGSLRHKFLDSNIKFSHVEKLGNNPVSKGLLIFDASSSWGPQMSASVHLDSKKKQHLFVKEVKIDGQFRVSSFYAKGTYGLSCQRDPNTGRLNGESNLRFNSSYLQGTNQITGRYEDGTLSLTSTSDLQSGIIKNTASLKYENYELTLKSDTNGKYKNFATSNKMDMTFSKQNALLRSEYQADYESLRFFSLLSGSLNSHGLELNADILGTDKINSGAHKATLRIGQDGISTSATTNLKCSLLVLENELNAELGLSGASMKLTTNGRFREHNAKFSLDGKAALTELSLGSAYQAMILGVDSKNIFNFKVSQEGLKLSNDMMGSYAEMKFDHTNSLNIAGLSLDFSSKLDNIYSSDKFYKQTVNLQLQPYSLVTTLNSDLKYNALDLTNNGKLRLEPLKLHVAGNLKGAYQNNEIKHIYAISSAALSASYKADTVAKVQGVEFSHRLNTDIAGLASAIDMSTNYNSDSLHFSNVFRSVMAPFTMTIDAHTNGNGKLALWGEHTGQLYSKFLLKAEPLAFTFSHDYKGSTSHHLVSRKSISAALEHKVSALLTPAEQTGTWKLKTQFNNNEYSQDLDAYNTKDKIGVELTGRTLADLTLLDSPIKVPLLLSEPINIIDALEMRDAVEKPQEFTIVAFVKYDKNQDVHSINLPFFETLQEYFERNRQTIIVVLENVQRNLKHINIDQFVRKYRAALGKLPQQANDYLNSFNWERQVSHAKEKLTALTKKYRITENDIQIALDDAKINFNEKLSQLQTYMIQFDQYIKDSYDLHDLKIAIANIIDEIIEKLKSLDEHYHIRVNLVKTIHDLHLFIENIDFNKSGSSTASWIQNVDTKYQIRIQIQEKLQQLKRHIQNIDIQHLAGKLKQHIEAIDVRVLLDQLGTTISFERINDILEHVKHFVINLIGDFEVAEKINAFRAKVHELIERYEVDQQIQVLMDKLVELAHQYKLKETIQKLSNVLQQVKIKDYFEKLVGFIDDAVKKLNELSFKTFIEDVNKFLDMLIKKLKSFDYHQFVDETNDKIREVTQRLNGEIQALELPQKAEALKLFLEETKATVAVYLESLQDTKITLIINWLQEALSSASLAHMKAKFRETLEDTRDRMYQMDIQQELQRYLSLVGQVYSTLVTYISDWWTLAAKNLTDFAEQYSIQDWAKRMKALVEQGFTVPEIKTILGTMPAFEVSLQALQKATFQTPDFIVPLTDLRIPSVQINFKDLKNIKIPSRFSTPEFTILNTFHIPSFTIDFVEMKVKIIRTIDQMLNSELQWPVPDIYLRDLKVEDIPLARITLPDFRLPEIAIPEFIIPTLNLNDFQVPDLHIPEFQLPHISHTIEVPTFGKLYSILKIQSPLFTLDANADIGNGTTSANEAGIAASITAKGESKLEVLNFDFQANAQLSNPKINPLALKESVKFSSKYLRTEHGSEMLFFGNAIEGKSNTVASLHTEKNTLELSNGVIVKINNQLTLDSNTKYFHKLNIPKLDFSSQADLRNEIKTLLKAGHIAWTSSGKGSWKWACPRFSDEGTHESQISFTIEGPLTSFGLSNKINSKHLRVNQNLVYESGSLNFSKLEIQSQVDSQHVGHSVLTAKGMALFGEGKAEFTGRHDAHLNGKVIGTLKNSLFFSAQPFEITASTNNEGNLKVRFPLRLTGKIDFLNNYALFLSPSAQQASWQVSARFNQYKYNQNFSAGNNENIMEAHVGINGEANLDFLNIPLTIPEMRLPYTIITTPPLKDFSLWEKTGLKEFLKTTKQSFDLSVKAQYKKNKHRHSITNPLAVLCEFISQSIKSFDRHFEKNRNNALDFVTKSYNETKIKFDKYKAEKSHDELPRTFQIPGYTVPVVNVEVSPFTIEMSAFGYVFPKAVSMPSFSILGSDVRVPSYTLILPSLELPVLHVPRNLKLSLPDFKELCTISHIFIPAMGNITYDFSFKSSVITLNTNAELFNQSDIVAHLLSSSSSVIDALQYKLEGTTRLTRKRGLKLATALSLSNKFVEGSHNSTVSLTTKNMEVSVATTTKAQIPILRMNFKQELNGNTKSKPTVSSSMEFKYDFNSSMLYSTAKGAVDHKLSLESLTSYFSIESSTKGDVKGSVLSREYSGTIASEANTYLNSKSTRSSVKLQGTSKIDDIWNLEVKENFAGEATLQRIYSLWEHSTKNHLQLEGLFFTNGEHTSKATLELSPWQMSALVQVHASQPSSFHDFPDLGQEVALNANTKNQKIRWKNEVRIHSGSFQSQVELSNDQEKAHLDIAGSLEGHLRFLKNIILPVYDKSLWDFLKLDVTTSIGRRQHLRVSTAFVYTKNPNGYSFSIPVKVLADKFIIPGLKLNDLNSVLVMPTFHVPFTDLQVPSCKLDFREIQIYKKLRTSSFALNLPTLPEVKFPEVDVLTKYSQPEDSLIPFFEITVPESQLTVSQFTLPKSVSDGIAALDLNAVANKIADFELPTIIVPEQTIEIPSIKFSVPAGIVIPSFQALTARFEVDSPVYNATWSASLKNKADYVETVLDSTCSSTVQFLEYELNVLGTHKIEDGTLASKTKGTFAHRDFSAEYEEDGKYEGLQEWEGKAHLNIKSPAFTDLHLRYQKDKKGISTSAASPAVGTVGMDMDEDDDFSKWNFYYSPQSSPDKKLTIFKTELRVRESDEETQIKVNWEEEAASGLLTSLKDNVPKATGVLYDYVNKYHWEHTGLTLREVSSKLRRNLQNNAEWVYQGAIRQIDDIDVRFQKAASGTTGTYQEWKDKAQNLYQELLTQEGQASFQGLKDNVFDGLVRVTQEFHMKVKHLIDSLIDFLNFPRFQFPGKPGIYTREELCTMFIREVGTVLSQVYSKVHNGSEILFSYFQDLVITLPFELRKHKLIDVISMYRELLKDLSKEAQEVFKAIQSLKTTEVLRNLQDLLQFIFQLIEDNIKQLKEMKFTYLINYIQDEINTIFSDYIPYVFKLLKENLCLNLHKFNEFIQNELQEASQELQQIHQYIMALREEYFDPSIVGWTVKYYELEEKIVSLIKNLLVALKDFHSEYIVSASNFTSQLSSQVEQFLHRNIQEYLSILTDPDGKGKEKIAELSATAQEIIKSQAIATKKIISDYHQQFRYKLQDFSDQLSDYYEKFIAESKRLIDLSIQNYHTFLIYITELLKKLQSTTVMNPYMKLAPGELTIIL
inactive: [1] -0.235 | volasertib -0.104 | [2] -0.227 | epoxomicin -0.056 | [3] 0.004 | [4] 0.048 | [5] 0.014 | rosiglitazone 0.02 | [6] 0.116 | [7] -0.354

ABHD16A (UniProt O95870)
Chain of UniProt O95870 (O95870 whole entry, looked up): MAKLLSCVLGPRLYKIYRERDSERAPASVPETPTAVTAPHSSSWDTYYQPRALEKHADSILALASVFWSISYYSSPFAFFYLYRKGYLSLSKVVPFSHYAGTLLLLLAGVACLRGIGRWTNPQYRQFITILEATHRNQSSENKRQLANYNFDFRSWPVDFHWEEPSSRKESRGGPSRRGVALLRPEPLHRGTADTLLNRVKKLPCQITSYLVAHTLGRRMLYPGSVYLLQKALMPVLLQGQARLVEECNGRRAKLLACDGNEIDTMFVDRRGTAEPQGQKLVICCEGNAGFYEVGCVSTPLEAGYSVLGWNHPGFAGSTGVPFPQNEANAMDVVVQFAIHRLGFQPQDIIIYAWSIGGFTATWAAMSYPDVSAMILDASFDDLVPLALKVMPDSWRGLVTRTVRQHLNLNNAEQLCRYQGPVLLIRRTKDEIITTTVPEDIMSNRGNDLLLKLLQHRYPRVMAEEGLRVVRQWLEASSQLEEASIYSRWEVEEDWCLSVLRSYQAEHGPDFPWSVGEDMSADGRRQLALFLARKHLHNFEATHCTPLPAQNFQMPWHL
inactive: [1] 0.134 | volasertib 0.079 | [2] -0.01 | epoxomicin -0.008 | [3] -0.092 | [4] -0.09 | [5] -0.018 | rosiglitazone -0.003 | [6] -0.076 | [7] 0.283

BOP1 (UniProt Q14137)
inactive: [1] -0.072 | volasertib -0.328 | [2] 0.019 | epoxomicin 0.002 | [3] -0.023 | [4] -0.075 | [5] 0.009 | rosiglitazone -0.053 | [6] 0.228 | [7] 0.141

ATP1B3 (UniProt P54709)
inactive: [1] 0.06 | volasertib 0.094 | [2] -0.022 | epoxomicin -0.033 | [3] 0.04 | [4] -0.028 | [5] 0.012 | rosiglitazone -0.011 | [6] -0.063 | [7] 0.168

ARPP19 (UniProt P56211)
inactive: [1] 0.013 | volasertib 0.016 | [2] -0.01 | epoxomicin 0.041 | [3] 0.029 | [4] -0.052 | [5] 0.032 | rosiglitazone 0.001 | [6] 0.069 | [7] -0.041

ARGLU1 (UniProt Q9NWB6)
inactive: [1] 0.094 | volasertib -0.004 | [2] 0.033 | epoxomicin -0.106 | [3] 0.024 | [4] 0.138 | [5] 0.003 | rosiglitazone 0.012 | [6] 0.068 | [7] 0

ACP1 isoform 2 (UniProt P24666)
inactive: [1] 0.034 | volasertib 0.055 | [2] 0.063 | epoxomicin 0.012 | [3] -0.1 | [4] -0.083 | [5] 0.05 | rosiglitazone 0.027 | [6] 0.014 | [7] -0.07

BRAP (UniProt Q7Z569)
inactive: [1] -0.092 | volasertib -0.23 | [2] 0.033 | epoxomicin -0.093 | [3] -0.02 | [4] 0.086 | [5] 0.02 | rosiglitazone 0.02 | [6] 0.06 | [7] -0.158

AMFR (UniProt Q9UKV5)
inactive: [1] -0.205 | volasertib -0.215 | [2] 0.044 | epoxomicin 0.049 | [3] -0.059 | [4] 0 | [5] -0.007 | rosiglitazone 0.022 | [6] 0.01 | [7] -0.055

ASH2L (UniProt Q9UBL3)
inactive: [1] -0.117 | [2] 0.079 | epoxomicin 0.041 | [3] -0.017 | [4] -0.012 | [5] -0.003 | rosiglitazone -0.004 | [6] 0.001 | [7] -0.012
active: volasertib -0.327

ARL3 (UniProt P36405)
inactive: [1] 0.036 | volasertib 0.046 | [2] 0.001 | epoxomicin -0.01 | [3] -0.001 | [4] -0.005 | [5] -0.014 | rosiglitazone 0.008 | [6] -0.098 | [7] -0.018

ATP5ME (UniProt P56385)
inactive: [1] 0.004 | volasertib 0.038 | [2] -0.048 | epoxomicin 0.075 | [3] -0.002 | [4] 0.002 | [5] -0.054 | rosiglitazone -0.013 | [6] 0.018 | [7] 0.069

ARMC10 (UniProt Q8N2F6)
active: volasertib -0.333
inactive: [1] -0.062 | [2] 0.075 | epoxomicin 0.022 | [3] -0.017 | [4] -0.008 | [5] 0.062 | rosiglitazone 0.015 | [6] 0.002 | [7] -0.044

ALDH9A1 (UniProt P49189)
inactive: [1] -0.035 | volasertib 0.009 | [2] 0.111 | epoxomicin -0.011 | [3] 0.095 | [4] -0.005 | [5] 0 | rosiglitazone -0.062 | [6] -0.015 | [7] 0.016
